Measured values from PubChem BioAssay (NCATS).
Values joined by “and” are separate entries in the source; they are usually repeats but may differ in a detail not shown here. Equal values may be shown once. Results filed as inconclusive are left out. Active and inactive are the calls of the source. Unless noted, calls follow the shape of the dose curve; as a rule, active = well fitted curve in the direction sought with a large enough effect; inconclusive = small, poorly fitted or top-dose-only effect, or another doubt; inactive = no such curve, though single readings can be large; an effect the other way counts as inactive or inconclusive.

What was measured:
[1] = AP1 Signaling Pathway (AID 357; active = well fitted curve in either direction with a large enough effect, not every such curve was filed as active;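 also: ME-180 reporter cells stimulated with EGF at its EC50 level; % is scaled to controls: 0 for no effect and ±100 for the full control effect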); conditions: ME-180 AP-1-bla reporter, EGF-induced, beta-lactamase ratio, 5 h
Summary of the method: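 Titration-series screen for positive or negative modulators of EC50 EGF-induced signaling in ME-180 cells carrying an AP-1-driven beta-lactamase reporter. After 5 hours at 37 degrees Celsius, CCF4 460nm/530nm emission ratio gave %Activity; AC50 values derived.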

[2] = target: Cytochrome P450 1A2 (Homo sapiens) (UniProt P05177); assay: p450-cyp1a2 (AID 410; calls by dose curve; also: potency is read from the fitted curve at half-maximal effect;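 as to activity change, negative = inhibition: -100% = full effect of reference inhibitor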); conditions: recombinant CYP1A2, luciferin-ME demethylation, luminescence; series mostly up to 57 µM
Sequence of Cytochrome P450 1A2 (Homo sapiens) (P05177 whole entry, looked up): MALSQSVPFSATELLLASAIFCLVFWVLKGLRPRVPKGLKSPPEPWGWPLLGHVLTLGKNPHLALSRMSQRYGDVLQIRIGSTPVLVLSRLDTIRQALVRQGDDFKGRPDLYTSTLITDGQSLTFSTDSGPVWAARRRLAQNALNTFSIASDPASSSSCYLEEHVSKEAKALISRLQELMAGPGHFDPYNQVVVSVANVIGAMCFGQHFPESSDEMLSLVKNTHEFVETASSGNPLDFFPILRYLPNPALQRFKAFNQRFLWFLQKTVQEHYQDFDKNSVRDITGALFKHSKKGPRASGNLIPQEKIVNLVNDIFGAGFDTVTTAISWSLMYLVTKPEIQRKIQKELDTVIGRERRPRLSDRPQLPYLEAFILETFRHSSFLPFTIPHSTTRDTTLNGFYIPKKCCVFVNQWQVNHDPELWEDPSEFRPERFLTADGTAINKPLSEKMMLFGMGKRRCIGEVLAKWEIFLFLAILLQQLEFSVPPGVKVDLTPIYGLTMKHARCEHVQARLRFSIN
Summary of the method: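 Read-out is luminescence from luciferin produced by CYP1A2 demethylation of Luciferin-ME (100uM, at Km). Detection reagent stopped the 60 min NADPH-dependent reaction; signals were normalized to 57 uM furafylline.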

[3] = NFAT Signaling Pathway (AID 444; active = well fitted curve in either direction with a large enough effect, not every such curve was filed as active;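 also: carbachol stimulus at about its EC50 of 1 µM final; % is scaled to controls: 0 for no effect and ±100 for the full control effect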); conditions: Jurkat NFAT-bla M1, carbachol, beta-lactamase ratio, 5 h; at 7.69 µM (top of the series) unless noted
Summary of the method: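 Jurkat cells carrying an NFAT-driven β-lactamase reporter and co-transfected muscarinic M1 receptor were treated with compound plus carbachol (1 uM final, an EC50 level) for 5 h at 37 °C. CCF4 loading followed for 1 h at RT; 460/530 nm ratio gave %activity.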

[4] = Stat Signaling Pathway (AID 446; active = well fitted curve in either direction with a large enough effect, not every such curve was filed as active;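 also: ME-180 cervical cancer cells given 40 pM IL-6 alongside compound; SIE-controlled beta-lactamase reporter measured as 460/530 nm FRET emission ratio; % is scaled to controls: 0 for no effect and ±100 for the full control effect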); conditions: ME-180 (cervical carcinoma) SIE beta-lactamase reporter, IL-6 stimulated, 5 h
Summary of the method: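 Compound effects on IL-6-induced STAT reporter activity were measured in ME-180 cells. After overnight culture, cells were co-treated with 40 pM IL-6 for 5 hrs before beta-lactamase substrate loading at room temperature.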

[5] = target: Glucocorticoid receptor (Homo sapiens) (UniProt P04150); assay: GR-GFP Redistribution (AID 450;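 active = compounds whose dose series gives a full or clear partial fitted curve of increased nuclear translocation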; also: potency is read from the fitted curve at half-maximal effect); conditions: U2OS GR-GFP nuclear translocation, laser cytometry, 2 h
Sequence of Glucocorticoid receptor (Homo sapiens) (P04150 whole entry, looked up, the tested form may be a part): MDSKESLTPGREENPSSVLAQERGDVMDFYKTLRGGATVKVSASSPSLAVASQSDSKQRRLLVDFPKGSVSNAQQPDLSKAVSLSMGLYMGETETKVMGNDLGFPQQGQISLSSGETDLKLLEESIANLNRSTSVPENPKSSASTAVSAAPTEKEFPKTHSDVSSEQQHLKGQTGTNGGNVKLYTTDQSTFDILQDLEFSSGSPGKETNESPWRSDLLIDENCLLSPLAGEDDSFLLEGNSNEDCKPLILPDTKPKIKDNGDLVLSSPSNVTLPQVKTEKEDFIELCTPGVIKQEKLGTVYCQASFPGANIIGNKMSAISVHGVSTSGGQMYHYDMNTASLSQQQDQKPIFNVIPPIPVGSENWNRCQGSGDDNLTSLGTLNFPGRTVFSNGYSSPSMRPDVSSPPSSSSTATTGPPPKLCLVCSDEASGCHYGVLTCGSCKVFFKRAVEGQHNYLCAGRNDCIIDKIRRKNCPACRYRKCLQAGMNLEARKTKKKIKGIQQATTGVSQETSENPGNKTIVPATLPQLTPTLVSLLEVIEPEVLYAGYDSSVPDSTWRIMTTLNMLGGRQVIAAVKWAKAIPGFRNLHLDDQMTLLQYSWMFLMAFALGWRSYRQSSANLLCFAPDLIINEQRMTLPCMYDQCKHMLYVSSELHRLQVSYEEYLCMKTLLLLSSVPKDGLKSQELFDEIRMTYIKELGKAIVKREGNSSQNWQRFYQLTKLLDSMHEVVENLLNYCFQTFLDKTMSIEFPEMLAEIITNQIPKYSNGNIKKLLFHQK

[6] = target: Glucocorticoid receptor (Homo sapiens) (UniProt P04150); assay: GR-EFC Redistribution (AID 451; calls by dose curve; also: potency is read from the fitted curve at half-maximal effect); conditions: CHO-K1 GR-EFC translocation, beta-gal luminescence, 2 h
Summary of the method: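 CHO-K1 cells stably expressing nuclear-localized β-gal enzyme acceptor and GR fused C-terminally to the enzyme donor fragment; ligand-driven nuclear translocation restores β-gal by complementation. Compounds titrated up to 46 uM final, 2 h at 37 °C; luminescence read.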

[7] = target: Mitogen-activated protein kinase 10 (Mus musculus) (UniProt Q61831); assay: JNK3 AlphaScreen Assay (AID 530; active = well fitted curve in either direction with a large enough effect, not every such curve was filed as active;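 also: kinase came from lysate of stimulated human HepG2 cells; signal reports phosphorylation of biotinylated GST-cJun 1-79 at Ser73 with 10 µM ATP; % is scaled to controls: 0 for no effect and ±100 for the full control effect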); conditions: JNK3 lysate, c-Jun phosphorylation; series mostly up to 57.1 µM
Summary of the method: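 Biotinylated GST-cJun(1-79) served as substrate for JNK3 in HepG2 lysates stimulated with IL-1beta and TNF-alpha. ATP was 10 uM final, pH 7.6. Ser73 phosphorylation was quantified by AlphaScreen (680 nm excitation).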

[8] = target: 3',5'-cyclic-AMP phosphodiesterase 4B (Homo sapiens) (UniProt Q07343); assay: qHTS Assay for Inhibitors of PDE-IV (AID 607; active = well fitted activation curve with a large enough effect in the main read-out, with a control signal flat, not every such curve was filed as active; also: % of control where 0% means no effect); conditions: HEK293 ACTOne CNG channel cells, membrane potential fluorescence; series mostly up to 22.9 µM
Sequence of 3',5'-cyclic-AMP phosphodiesterase 4B (Homo sapiens) (Q07343 whole entry, looked up): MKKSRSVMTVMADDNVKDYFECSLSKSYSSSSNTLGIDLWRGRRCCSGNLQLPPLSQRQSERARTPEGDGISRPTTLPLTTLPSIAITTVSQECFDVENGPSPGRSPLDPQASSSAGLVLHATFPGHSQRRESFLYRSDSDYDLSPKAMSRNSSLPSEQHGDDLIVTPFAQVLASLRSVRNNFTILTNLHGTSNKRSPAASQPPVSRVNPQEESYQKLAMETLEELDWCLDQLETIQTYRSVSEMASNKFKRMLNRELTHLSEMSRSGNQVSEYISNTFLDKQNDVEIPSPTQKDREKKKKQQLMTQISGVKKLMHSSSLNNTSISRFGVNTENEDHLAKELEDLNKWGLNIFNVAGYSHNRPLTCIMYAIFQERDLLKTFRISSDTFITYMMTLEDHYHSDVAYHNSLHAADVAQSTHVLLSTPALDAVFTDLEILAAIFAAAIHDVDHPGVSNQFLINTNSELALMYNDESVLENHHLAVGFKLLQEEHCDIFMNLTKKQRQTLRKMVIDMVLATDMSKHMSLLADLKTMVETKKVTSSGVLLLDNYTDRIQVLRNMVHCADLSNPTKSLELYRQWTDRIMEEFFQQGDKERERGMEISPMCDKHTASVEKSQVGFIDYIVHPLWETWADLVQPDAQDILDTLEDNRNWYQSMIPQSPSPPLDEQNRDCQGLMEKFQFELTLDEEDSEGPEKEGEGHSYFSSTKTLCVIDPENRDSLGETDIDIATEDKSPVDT
Summary of the method: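 ACTOne HEK293 cells carry a modified cAMP-gated CNG channel and express endogenous PDE4; plated 1000 cells/well, compounds up to 22.9 uM final. Membrane-potential dye fluorescence (ex 535/em 590) was read; parental cells received 10 uM forskolin + 100 uM RO 20-1724.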

[9] = qHTS Assay for Lipid Storage Modulators (AID 1519; calls by dose curve); conditions: Drosophila S3 cells, BODIPY lipid droplet/cell ratio, laser cytometry, cells loaded with oleic acid; for activity change, negative = inhibition: at 25.7 µM (top of the series)
Summary of the method: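 Cells seeded at 5,000 per well were treated with compounds over a concentration series and loaded with oleic acid (400 uM, as added). Lipid droplet fluorescence (488 nm excitation, 500-530 nm channel) was read by laser-scanning cytometry and normalized to 20 uM Triacsin C.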

[10] = target: Ubiquitin carboxyl-terminal hydrolase 1 (Homo sapiens) (UniProt O94782); assay: Inhibitors of USP1/UAF1: Pilot qHTS (AID 504865); conditions: purified USP1/UAF1, Ub-rhodamine cleavage fluorescence; series mostly up to 54.9 µM; also: nearly all actives have a fitted effect of over 35% in size; also: potency is read from the fitted curve at half-maximal effect
Sequence of Ubiquitin carboxyl-terminal hydrolase 1 (Homo sapiens) (O94782 whole entry, looked up): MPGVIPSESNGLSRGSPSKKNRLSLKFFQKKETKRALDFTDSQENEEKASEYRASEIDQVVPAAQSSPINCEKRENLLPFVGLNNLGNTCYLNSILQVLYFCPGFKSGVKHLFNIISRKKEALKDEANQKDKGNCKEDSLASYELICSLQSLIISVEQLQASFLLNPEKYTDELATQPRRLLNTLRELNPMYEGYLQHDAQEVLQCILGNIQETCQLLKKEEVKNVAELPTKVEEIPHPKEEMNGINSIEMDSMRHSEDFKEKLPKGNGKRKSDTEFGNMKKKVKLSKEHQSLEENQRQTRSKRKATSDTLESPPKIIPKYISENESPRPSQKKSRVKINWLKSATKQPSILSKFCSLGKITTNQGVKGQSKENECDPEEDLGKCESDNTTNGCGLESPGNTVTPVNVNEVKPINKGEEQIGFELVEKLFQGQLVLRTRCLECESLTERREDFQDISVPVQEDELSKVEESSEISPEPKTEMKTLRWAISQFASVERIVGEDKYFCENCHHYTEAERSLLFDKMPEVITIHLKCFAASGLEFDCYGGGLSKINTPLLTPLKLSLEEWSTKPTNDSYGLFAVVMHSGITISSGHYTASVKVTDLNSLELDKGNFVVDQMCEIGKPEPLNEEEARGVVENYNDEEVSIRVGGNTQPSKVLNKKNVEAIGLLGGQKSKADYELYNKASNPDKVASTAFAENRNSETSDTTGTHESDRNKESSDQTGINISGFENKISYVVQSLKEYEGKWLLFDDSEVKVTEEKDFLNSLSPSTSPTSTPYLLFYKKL
Summary of the method: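 USP1/UAF1 complex (1nM) preincubated with compound 15 min at room temperature, then Ub-Rho substrate (150nM final) added. Fluorescence read kinetically at 480/540 nm, 6 reads every 60 seconds. Buffer: 50mM HEPES pH 7.8, 0.5mM EDTA, 0.1 mg/ml BSA, 1mM TCEP, 0.01% Tween-20.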

[11] = target: Luciferin 4-monooxygenase (Photinus pyralis) (UniProt P08659); assay: Biochemical firefly luciferase enzyme assay for NPC (AID 624030);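 also: purified P. pyralis luciferase at 10 nM with luciferin and ATP substrate; 0% = DMSO and -100% = full luciferase inhibition by PTC124 control; nearly all actives have a fitted effect of over 70% in size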; conditions: purified P. pyralis luciferase, luminescence, 5 min; series mostly up to 58.6 µM
Sequence of Luciferin 4-monooxygenase (Photinus pyralis) (P08659 whole entry, looked up): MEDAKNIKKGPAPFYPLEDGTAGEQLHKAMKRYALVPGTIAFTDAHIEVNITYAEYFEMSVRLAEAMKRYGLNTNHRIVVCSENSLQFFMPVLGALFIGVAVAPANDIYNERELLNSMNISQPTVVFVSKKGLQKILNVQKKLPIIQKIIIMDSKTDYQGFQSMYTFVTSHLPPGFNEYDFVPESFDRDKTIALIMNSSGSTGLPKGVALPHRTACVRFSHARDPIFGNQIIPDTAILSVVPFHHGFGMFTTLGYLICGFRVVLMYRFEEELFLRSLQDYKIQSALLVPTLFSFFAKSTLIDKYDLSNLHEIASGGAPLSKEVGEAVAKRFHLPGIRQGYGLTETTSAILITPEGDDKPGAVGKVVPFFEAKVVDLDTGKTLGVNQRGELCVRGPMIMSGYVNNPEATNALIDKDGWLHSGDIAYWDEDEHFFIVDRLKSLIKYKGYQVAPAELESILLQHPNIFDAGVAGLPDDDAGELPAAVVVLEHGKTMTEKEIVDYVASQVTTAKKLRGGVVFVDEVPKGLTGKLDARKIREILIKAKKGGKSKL
Summary of the method: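 Counter-screen for direct inhibition of the luciferase enzyme by approved-drug library compounds, run at 10 nM enzyme in 50 mM Tris acetate (final). Luminescence was read within 5 min of enzyme-buffer addition and normalized to PTC124 versus DMSO (0%).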

[12] = qHTS profiling for inhibitors of Plasmodium falciparum proliferation (AID 504749); also: potency is read from the fitted curve at half-maximal effect;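 as to activity, negative = inhibition: 0% = DMSO vehicle and full inhibition = artemisinin control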; as to all read-outs here: nearly all actives have a fitted effect of over 60% in size; conditions: P. falciparum in erythrocytes, SYBR Green DNA, 72 h; for activity, negative = inhibition: at 28.7 µM (top of the series)
Summary of the method: (§1)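 Fluorescence of SYBR Green-bound parasite DNA, read at 485/535 nm, served as the growth measure. Infected erythrocytes were cultured with compound 72 h; artemisinin (0.29 uM) and DMSO wells defined the normalization range.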

CP238 = assay: as above; conditions: P. falciparum in erythrocytes, SYBR Green DNA, 72 h; series mostly up to 12.8 µM
Summary of the method: as §1

CP262 = assay: as above; conditions: P. falciparum in erythrocytes, SYBR Green DNA, 72 h; series mostly up to 12.8 µM
Summary of the method: as §1

CP325 = assay: as above; conditions: P. falciparum in erythrocytes, SYBR Green DNA, 72 h; series mostly up to 12.8 µM
Summary of the method: as §1

ECU = assay: as above; conditions: P. falciparum in erythrocytes, SYBR Green DNA, 72 h; series mostly up to 12.8 µM
Summary of the method: as §1

FAB9 = assay: as above; conditions: P. falciparum in erythrocytes, SYBR Green DNA, 72 h; series mostly up to 12.8 µM
Summary of the method: as §1

HB3 = assay: as above; conditions: P. falciparum in erythrocytes, SYBR Green DNA, 72 h; series mostly up to 12.8 µM
Summary of the method: as §1

JCK = assay: as above; conditions: P. falciparum in erythrocytes, SYBR Green DNA, 72 h; series mostly up to 12.8 µM
Summary of the method: as §1

[13] = target: Cytochrome P450 3A4 (Homo sapiens) (UniProt P08684); assay: qHTS Assay for Activators of Cytochrome P450 3A4 (AID 885); conditions: recombinant CYP3A4, Luciferin-PPXE luminescence, 60 min; series mostly up to 57.1 µM; also: nearly all actives have a fitted effect of over 65% in size
Sequence of Cytochrome P450 3A4 (Homo sapiens) (P08684 whole entry, looked up): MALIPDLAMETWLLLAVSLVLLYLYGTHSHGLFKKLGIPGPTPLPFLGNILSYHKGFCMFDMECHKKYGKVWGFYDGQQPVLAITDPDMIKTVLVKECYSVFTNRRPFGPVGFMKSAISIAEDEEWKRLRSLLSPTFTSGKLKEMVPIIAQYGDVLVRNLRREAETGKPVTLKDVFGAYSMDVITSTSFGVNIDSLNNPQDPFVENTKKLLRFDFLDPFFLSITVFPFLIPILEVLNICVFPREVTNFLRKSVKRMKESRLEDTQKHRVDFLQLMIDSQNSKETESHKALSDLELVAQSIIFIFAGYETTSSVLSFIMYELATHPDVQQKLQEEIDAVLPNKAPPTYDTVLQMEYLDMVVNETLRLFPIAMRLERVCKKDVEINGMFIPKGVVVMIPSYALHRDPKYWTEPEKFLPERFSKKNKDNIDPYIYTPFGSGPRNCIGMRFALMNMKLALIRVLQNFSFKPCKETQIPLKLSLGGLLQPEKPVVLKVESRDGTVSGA
Summary of the method: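 CYP3A4 activity: Luciferin-PPXE O-dealkylation, 25uM substrate, 200mM KPO4, RT throughout. Read-out is luciferase luminescence; higher values reflect activation.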

[14] = measured here: cell count channel max response
[15] = measured here: lipid channel max response

C[C@H](NCCc1ccc(O)cc1)[C@@H](O)c1ccc(O)cc1
-0.394%: max response [9, 15]
inactive: activity change, negative = inhibition ([1]; at 17.2 µM (top of the series)) -5.73% | activity change, negative = inhibition ([1]; at 38 µM (top of the series)) 12.1% | Potency [2] | activity change, negative = inhibition [3] -28.4% [at 17.2 µM] | activity, negative = inhibition ([4]; at 7.69 µM (top of the series) unless noted) 13.1% [at 17.2 µM] | Potency [5] > 46 µM and > 20.6 µM | Potency [6] > 46 µM and > 20.6 µM | Potency [7] | Potency [8] | activity change, negative = inhibition [9] -0.451% | Potency [10] | outcome [11] | activity, negative = inhibition ([12]; parasite line A) 3.98% | activity, negative = inhibition ([12]; parasite line B) 6.27% | Potency (CP238) | Potency (CP262) | Potency (CP325) | Potency (ECU) | Potency (FAB9) | Potency (HB3) | Potency (JCK)
-0.183%: max response [9, 14]

CCN(CC)CCC[C@H](C)Nc1c2ccc(Cl)cc2nc2ccc(OC)cc12
-11.8%: max response [9, 14]
-13%: max response [9, 15]
inactive: activity change, negative = inhibition ([1]; at 17.2 µM (top of the series)) 28.6% | activity change, negative = inhibition ([1]; at 38 µM (top of the series)) 21.9% | Potency [7] | Potency [8] | Potency [13] | activity change, negative = inhibition [9] -0.0943% | outcome [11]
active: Potency [2] 2 µM and 1 µM | Potency [10] 31600 nM | Potency ([12]; parasite line A) 224 nM | Potency ([12]; parasite line B) 282 nM | Potency (CP238) 1120 nM | Potency (CP262) 426 nM | Potency (CP325) 426 nM | Potency (ECU) 447 nM | Potency (FAB9) 447 nM | Potency (HB3) 251 nM | Potency (JCK) 3160 nM

C[C@@](N)(Cc1ccc(O)c(O)c1)C(=O)O
-7.65%: max response [9, 15]
inactive: activity change, negative = inhibition ([1]; at 17.2 µM (top of the series)) 0.401% | activity change, negative = inhibition ([1]; at 38 µM (top of the series)) 5.17% and -4.03% | Potency [2] | activity, negative = inhibition ([4]; at 17.2 µM (top of the series)) 0.151% | activity, negative = inhibition ([4]; at 38 µM (top of the series)) -17.9% and -0.208% | Potency [7] | Potency [8] | Potency [13] | activity change, negative = inhibition [9] -1.42% | Potency [10]
6.8%: max response [9, 14]

CC[C@H](NC(C)C)[C@H](O)c1ccc(O)c(O)c1
-11.2%: max response [9, 15]
active: Potency [2] 15.8 µM and 12.6 µM
-4.02%: max response [9, 14]
inactive: activity change, negative = inhibition ([1]; at 17.2 µM (top of the series)) -20.6% | activity change, negative = inhibition ([1]; at 38 µM (top of the series)) -15.3% | activity change, negative = inhibition [3] -6.46% [at 17.2 µM] | Potency [7] | Potency [8] | Potency [13] | activity change, negative = inhibition [9] -0.896% | Potency [10] | outcome [11] | activity, negative = inhibition ([12]; parasite line A) 4.3% | activity, negative = inhibition ([12]; parasite line B) -2.19% | Potency (CP238) | Potency (CP262) | Potency (CP325) | Potency (ECU) | Potency (FAB9) | Potency (HB3) | Potency (JCK)
